Source: PubChem (National Center for Advancing Translational Sciences (NCATS))
This is a sample that favours compounds with a hit; in the whole collection about 1.1% have one here.
Apoferritin bind – binds horse apoferritin like a general anesthetic | apoferritin/1-aminoanthracene competitive binding, fluorescence | Potency, µM (titrated, usually from 77.5 µM), for inactives: top-dose activity change, negative = displacement, most hits filed as inhibitors | hit rate 0.074% among 350,000 | AID 485281; further: on the % scale 0 is the no-effect control and ±100 the full control effect; nearly all actives have a fitted effect of over 20% in size
Target sequence (P02791 2-175 limits assumed): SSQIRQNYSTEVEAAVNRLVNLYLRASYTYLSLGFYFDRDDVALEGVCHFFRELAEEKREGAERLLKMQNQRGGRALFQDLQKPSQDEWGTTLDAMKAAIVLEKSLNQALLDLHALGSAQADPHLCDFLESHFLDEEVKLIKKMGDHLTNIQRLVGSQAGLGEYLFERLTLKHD
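Horse-spleen apoferritin (10 uM) in 50% saturated 1-aminoanthracene in PBS was incubated 10 min at room temperature with compound. Fluorescence (ex 380, em 535 nm) was normalized to free and bound 1-AMA, with concentration-response fitted by a four-parameter Hill equation.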
GRP78 ERSR act – ER stress response induction in glioma | Potency, µM, inactives show at the top dose activation, most hits filed as activators | hit rate 0.02% among 420,000 | U87-MG GRP78 promoter luciferase reporter, 16 h; further: series mostly up to about 76 µM; % of control where 0% means no effect; nearly all actives have a fitted effect of over 35% in size
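Stably transfected U87-MG human glioma cells carrying a GRP78-based luminescent sensor were seeded at 1000 cells/well, pin-dosed with compounds and incubated 16 h. Luciferase reagent was then added, and end-point luminescence was read after 10 min at room temperature.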
12-LOX inh – blocks human arachidonate 12S-lipoxygenase; purified 12hLO, xylenol orange hydroperoxide absorbance; Potency, µM (top dose mostly 108 µM), inactives show at the top dose activity change, negative = inhibition, actives largely listed as inhibitors; hit rate 1.1% among 580,000; AID 1671190; further: on the % scale 0 is the no-effect control and ±100 the full control effect
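Purified human 12hLO (150 nM final) in 25 mM Hepes, 0.01% Triton X-100, pH 7.0 was preincubated 15 min at room temperature with compound. Then 40 uM arachidonic acid was added, 30 min. Hydroperoxide was read by Fe-XO absorbance ratio 573/405 nm.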
Chronic BCR inh – chronic active BCR signaling inhibition. ABC-DLBCL IkBa-CBG/CBR reporter, luminescence ratio, 4 h. Potency, µM (titrated, usually from 46.1 µM), without a hit: top-dose activity change, negative = inhibition, actives largely listed as inhibitors. hit rate 0.05% among 340,000; active means well fitted inhibition curve with a large enough effect in the signal ratio, with a control signal flat, not every such curve was filed as active; inconclusive means small, poorly fitted or top-dose-only effect, or effect the other way, or a change in a side signal; the % refers to the signal ratio;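 further: plate controls were basal doxycycline-induced cells for no effect and cells given 10 µM MG132 for full effect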
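TMD8 ABC-DLBCL cells carrying doxycycline-inducible green luciferase fused to IkappaBalpha plus unfused red luciferase were exposed to compounds (up to 46 uM) for 4 hrs at 37C. Activity came from the overlap-corrected green/red luminescence ratio.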
* marks the source's active call; other numbers are inactive results; i = inactive; ? = inconclusive; . = no result shown; [ ] = another dose, or the depositor's remark. Unless noted, the call rests on the fitted dose curve; in most records, active means well fitted curve in the direction sought with a large enough effect; inconclusive means small, poorly fitted or top-dose-only effect, or another doubt; inactive means no such curve, though single readings can be large; an effect the other way counts as inactive or inconclusive. Potency means the concentration at half of the fitted maximal effect.

SMILES	Apoferritin bind	GRP78 ERSR act	12-LOX inh	Chronic BCR inh
COc1cc(C2CC(=O)Nc3nc(-c4ccccc4)[nH]c(=O)c32)cc(OC)c1OC (configuration not stated)	.	.	60.4%	.
Oc1ccc(C2C(c3ccccc3)=NN=C(c3ccc(Cl)cc3)N2O)c(O)c1 (configuration not stated)	?	0.5%	31.6µM*	?
COc1ccc(OC)c(CNC(=O)c2ccc3c(c2)C(O)CCCCCN3C)c1 (configuration not stated)	.	.	66.4%	.
CCCCNC(=O)c1ccc2c(c1)n(Cc1ccc(F)cc1)c(=O)c1ccnn12	.	.	10.4%	.
COc1ccc(C2C(C(=O)c3ccc(C)o3)=C(O)C(=O)N2Cc2cccnc2)cc1OC (configuration not stated)	4.2%	-6.2%	25.1µM*	3.9%
CN(CC(=O)NC(=O)NCc1cccs1)Cc1cccs1	.	.	-59.8%	.
Cc1cccc(C(=O)NC(c2cccnc2)c2ccc(C)c(C)c2)c1 (configuration not stated)	.	.	-4.3%	.
CN1CCN(Cc2ccc(-c3ccc(C(C)(C)C#N)cc3)nc2)CC1	.	.	20µM*	.
Cc1ccc(-n2ncc3c(NCCCc4ccccc4)ncnc32)cc1	6.9%	4.6%	-24.4%	10.1%
N#CCCN1CCN(c2cc(C(=O)O)c3cc(NC(=O)c4ccccc4)ccc3n2)CC1	.	.	6.31µM*	.
O=C(O)Cn1ccc2cc(OCc3cccc(-c4ccc(F)c(Cl)c4)c3)cnc21	.	.	50.1µM*	.
FC(F)(F)c1ccccc1-c1cncnc1-n1ccnc1	.	-6.6%	-12.1%	.
COc1ccc(-c2noc(CSc3nc(N)c(-c4ccccc4)c(=O)[nH]3)n2)cc1OC	-12.2%	-7.9%	-7.3%	20.6µM*
N#C/C(=C/c1cccc(F)c1)S(=O)(=O)c1ccc(Br)cc1	.	.	22.4µM*	.
CC(C)(C)C(=O)NCCCNC(=O)C(C)(C)C	.	.	-50.7%	.
COc1ccc(C=NNC(=S)NN=Cc2ccc(OC)c(OC)c2)cc1OC	.	-3.6%	?	.
COc1cc(/C=C2/C(=O)c3cccc([N+](=O)[O-])c3C2=O)c(Br)cc1O	?	0.7%	17.8µM*	?
CN(C)/N=C/c1ccc(P(c2ccc(/C=N/N(C)C)o2)c2ccc(/C=N/N(C)C)o2)o1	41.1%	-3.9%	39.8µM*	-5.8%
CCn1c(/C=C/c2cc[n+](C)cc2)nc2ccccc21	i	-4.2%	11.2µM*	3.1%
CCOC(=O)N1CCN(C/C(Cl)=C/c2ccccc2)CC1	-0.8%	3.6%	2.24µM*	-0.3%
CCC(C)(C)c1ccc(OCC(O)CNCc2ccccc2)c(C(C)(C)CC)c1 (configuration not stated)	.	.	44.7µM*	.
N/C(=C/C(=O)c1ccccc1O)C(F)(F)F	-12.3%	-2.3%	.	3.4%
CNC(=O)c1ccc(CN(C)C(=O)c2ccc(S(=O)(=O)NC3CC3)cc2)cc1	.	.	42.1%	.
OCCC1CN(Cc2c(O)ccc3ccccc23)CCN1CCc1ccccc1 (configuration not stated)	?	0.6%	7.08µM*	?
CCCc1ccc(C(=O)NNc2ccc(F)cc2)cc1	-8.4%	0.1%	17.8µM*	-1.0%
SMILES	Apoferritin bind	GRP78 ERSR act	12-LOX inh	Chronic BCR inh
CC(C)Oc1ccc(Br)cc1/C=N\NC(N)=S	-15.5%	-4.5%	39.8µM*	?
O=C(COc1ccc([N+](=O)[O-])cc1)Nc1ccccc1N1CCCC1	-11.8%	-2.2%	0.4%	-16.6%
COc1ccccc1N1C(=O)C2CC(C)=C(C)CC2C1=O (configuration not stated)	?	-4.4%	1.7%	?
CC(C)CN(Cc1c(O)ccc2ccccc12)CC(C)C	-7.5%	-1.7%	39.8µM*	0.1%
Fc1ccc(/C=N/Nc2ccc(F)cc2)cc1	.	.	2.24µM*	.
Cc1ccc(NC(=S)Nc2cccc3ccccc23)cc1F	-11.9%	1.0%	39.8µM*	?
O=C(O)CCc1conc1-c1cccc(F)c1	.	.	14.0%	.
CCN1/C(=C/c2ccc3cc(C)cc(C)c3[n+]2CC)Sc2cc(C)ccc21	-11.7%	-14.5%	39.8µM*	?
O=C(COc1ccc([N+](=O)[O-])cc1)Nc1cc(S(=O)(=O)N2CCCCC2)ccc1N1CCCCC1	.	-5.6%	39.8µM*	17.5%
CCC(=O)c1c(OCCC(C)C)ccc2c(C)cc(=O)oc12	.	.	-3.7%	.
O=C(CCc1nc2ccccc2oc1=O)OCc1cccc(C(F)(F)F)c1	.	.	1.9%	.
Cc1ccc(SC(=O)COc2ccccc2Cl)cc1	.	.	5.0%	.
COc1ccccc1CNc1ccnc(-c2cccnc2)n1	.	-5.2%	?	.
O=C(NCCc1ccccn1)C(F)(F)c1ccccc1	.	.	27.3%	.
CSc1ccc(/C=C(/C#N)S(=O)(=O)c2ccc(C)cc2)cc1	.	.	-28.8%	.
CC1(C)CCC(=NNC(N)=S)CC1	.	-2.2%	?	.
C/C(CC(=O)Nc1cc(Cl)cc(Cl)c1)=N\NC(=O)c1cccnc1	.	.	6.4%	.
CCC(=O)N1Cc2ccccc2CC2(CCCCN2Cc2ccncc2)C1 (configuration not stated)	.	.	5.6%[6.33 µM]	.
O=C1Nc2ccccc2CC12CCN(Cc1cccc3ccccc13)C2 (configuration not stated)	.	.	100µM*	.
COc1cccc(/C=N/n2c(-c3n[nH]c4c3CCC4)n[nH]c2=S)c1O	0.4%	-4.5%	39.8µM*	1.2%
CC(=O)c1ccc(OCC(O)CN2CCN(CC(O)COc3ccc(C(C)=O)cc3)CC2)cc1 (configuration not stated)	11.9%	0.9%	146.3%	0.7%
Cc1cc(Cl)cc(Cl)c1CNCC1(O)CCCNC1 (configuration not stated)	.	.	55.5%	.
Cc1ccc(C(OCC(C)(C)C[N+](C)(C)C)c2ccccc2)cc1 (configuration not stated)	-12.0%	-1.3%	44.7µM*	-19.6%
Cc1nc2scc(-c3ccccc3)c2c(=O)n1N=C1C=CC(=O)C=C1	?	-12.2%	2.82µM*	?
COC(=O)CCCn1cc(CN2CC(N3CCN(Cc4cccc(C)c4)CC3)CS2(=O)=O)nn1 (configuration not stated)	.	.	7.08µM*	.
CCN1c2cc(C(=O)Nc3cccc(Cl)c3)ccc2C(=O)N2CCCCCC21 (configuration not stated)	.	.	5.4%	.
O=C(c1cccs1)N(Cc1ccncc1)C1CC1	.	.	-1.1%	.
CCCCOc1ccc(C(=O)N2CCC[C@H]2c2nc(-c3ccc(OC)cc3)no2)cc1	.	.	0.0%	.
O=S(=O)(NC(c1ccccc1)c1ccccc1)c1cccc2nsnc12	.	.	11.2µM*	.
COc1ccc(/C=N/n2c(C3CCCCC3)n[nH]c2=S)c(OC)c1	?	-5.2%	39.8µM*	-14.8%
